Laboratory results from PubChem BioAssay (NCI).
Compounds without any hit were thinned out: in the full panel of roughly 83,000, 20% have a hit.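 Percent growth is the endpoint: 0 to 100 indicates growth inhibition (40 means 60% inhibition), 0 means no net growth, and negative values indicate cell death.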 Activity calls are given as the source filed them.

What follows are compounds tested on SNB-19 CNS (assay: NCI-60 one-dose screen, 48 h (100 = growth as untreated, 0 = no growth, -100 = all killed)). Conditions: 10 µM unless noted.
Procedure: Growth inhibition of the SNB-19 human tumor cell line is measured as a screen for anti-cancer activity. Cells are grown in 96 well plates and exposed to the test compound for 48 hours. Compounds are tested at a single concentration, which is 10^-5 M for most compounds. The reported endpoint is percent growth (GI% or GIPRCNT), where numbers from 0 - 100% represent growth inhibition, and numbers from -100% - 0 represent cell death. For example, a value of 40 represents 60% growth inhibition. A value of 0 means no net growth occurred over the course of the experiment. A value of -40 indicates 40% of cells at the beginning of the experiment died by the end of the experiment. A value of -100 means all cells are dead at the end of the experiment.
NCI-60 Human Tumor Cell Lines Screen was performed using the standard one-dose NCI protocol, which is described in more detail at https://dtp.cancer.gov/discovery_development/nci-60/default.htm.
Compounds with GIPRCNT values below 10 were considered active. Activity score was based on GIPRCNT using the following formula: […]
Score is 0 for GIPRCNT values of 100 or above, 50 for GIPRCNT values of 0, and 100 for GIPRCNT values of -100.

| SMILES | growth |
| --- | --- |
| CCn1c(Sc2nnc(NC(=O)CCN3CCCC3)s2)nc2c1c(=O)n(C)c(=O)n2C | 104% (inactive) |
| CCOC(=O)Cc1csc2nc(-c3ccccc3)nn12 | 90.2% (inactive) |
| Cc1cc2c(F)c(Oc3ncnc(Nc4ccc(N5C[C@@H](C)N[C@@H](C)C5)cc4)c3C#N)cc(F)c2[nH]1 | 37.4% (inactive) |
| CCNCCNc1cc(-c2ccc(C(=O)OC)cc2)c(C#N)c2nc3ccccc3n12 | 41.8% (inactive) |
| COc1ccc(/C=C2\COc3ccc(O)cc3C2=O)c(OC)c1 | 55.3% (inactive) |
| C[C@@H](C[C@H](CCOCc1cccnc1)c1ccccc1)c1cc2ccccc2o1 | 94.2% (inactive) |
| Cc1nc(Nc2ccc(N)cc2)c2ccccc2n1 | 97.7% (inactive) |
| c1ccc2c(c1)nc(-n1ccnc1)c1nc3ccccc3n12 | 42.8% (inactive) |
| O=C(O)c1ccccc1C(=O)Nc1ccc(Cl)cc1 | 102% (inactive) |
| COc1cc(C(=O)Nc2cc(O)c(CC=C(C)C)c(O)c2)cc2c1O[C@]1(C)CC[C@@H](O)C(C)(C)[C@H]1C2 | 53.4% (inactive) |
| O=C1C2=C(CCN(Cc3ccccc3)C2)N2CCN=C2N1Cc1ccc(F)cc1F | 30.1% (inactive) |
| CNCCNc1nc2ccccc2c2c(=O)c3cc(F)ccc3oc12 | 57.9% (inactive) |
| CCOC(=O)C1=C(C)NC(SCc2nnc(-c3ccc(Cl)cc3)o2)=NC1c1ccc(Cl)cc1Cl (stereo not given) | 72.9% (inactive) |
| C[C@]12CCC(=O)C[C@H]1CC[C@@H]1[C@@H]2CC[C@@]2(C)[C@H]1CC[C@]2(O)C(=O)CO | 108% (inactive) |
| COc1ccc(-c2nc3ccccn3c2/C=C/C(=O)c2cc(OC)c(OC)c(OC)c2)cc1 | 72.4% (inactive) |
| N#Cc1c(NC(=O)c2cccc(C(F)(F)F)c2)sc2c1CCC(=O)C2 | 12.3% (inactive) |
| Cl.[Pt].[c-]1ccccc1-c1ccccn1.c1ccc(P(c2ccccc2)C([PH+](c2ccccc2)c2ccccc2)[PH+](c2ccccc2)c2ccccc2)cc1 | 27.6% (inactive) |
| Cc1ccc(S(=O)(=O)Nc2sccc2-c2nc(-c3ccccc3)no2)cc1 | 94.4% (inactive) |
| CC1=CC(=O)C(C(C)C)=CC1=Nc1cc(Br)c(O)c(Br)c1 | 42.1% (inactive) |
| O=C1N/C(=N/O)S/C1=C/c1cn(-c2ccccc2)nc1-c1ccccc1 | 107% (inactive) |

| SMILES | growth |
| --- | --- |
| Cc1nc(C)c(-c2nn3c(-c4cccc(F)c4)nnc3s2)s1 | 93.6% (inactive) |
| CC/C=C/[C@@H]1C=C[C@@H]2CCC[C@H]2[C@@H]1CC[C@H](O)[C@H](C)N | -41.2% (active) |
| COc1ccc(/C=C2\COc3ccc(O)cc3C2=O)cc1OC | 59.5% (inactive) |
| COc1ccc(NC(=O)C(=O)c2c[nH]c3ccc(F)cc23)cc1 | 104% (inactive) |
| CCCCN1CCN(c2ccc3nc(-c4ccc5nc(-c6cc(OC)c(OC)c(OC)c6)[nH]c5c4)[nH]c3c2)CC1 | 71.9% (inactive) |
| N=C(N)c1ccc(-c2ccc(-c3ccc(Cl)cc3Cl)o2)nc1 | 48.6% (inactive) |
| COc1ccc(-c2cn(-c3cccc(C(=O)/C=C/c4cc(OC)c(OC)c(OC)c4)c3)c(=O)[nH]2)cc1 | 34.2% (inactive) |
| O=C1C(Cl)C(c2ccccc2Cl)N1n1cnnc1 (stereo not given) | 93% (inactive) |
| N#Cc1c(N)n2c(nc1=Nc1ccc([N+](=O)[O-])cc1)sc1cc(Cl)ccc12 | 95.7% (inactive) |
| CC(=O)c1sc(-c2ccccc2)cc1N | 94.5% (inactive) |
| CC(=O)Nc1nccs1 | 96.3% (inactive) |
| CCOc1ccc(-c2nc3ccc(-c4nc5ccc(N6CCN(C)CC6)cc5[nH]4)cc3[nH]2)cc1OCC | 8.93% (active) |
| C/C(=N\NC(N)=S)c1nc2ccc(Cl)cc2[nH]1 | 57.6% (inactive) |
| C=C(C)[C@@H]1CC[C@]2(CO)CC[C@]3(C)[C@H](CC[C@@H]4[C@@]5(C)C=C(C#N)C(=O)C(C)(C)[C@@H]5CC[C@]43C)[C@@H]12 | 18.5% (inactive) |
| CCOC(=O)c1nnn(C(Cc2ccccc2Cl)C(=O)OCC)c1C (stereo not given) | 104% (inactive) |
| CN(C)CN1CCN(c2ccc3nc(-c4ccc5nc(-c6ccc(C(F)(F)F)cc6)[nH]c5c4)[nH]c3c2)CC1 | 69.6% (inactive) |
| COc1ccc(-c2nnc(-c3ccc4c(c3)nc(-c3ccccc3)n4C3CCCCC3)o2)cc1 | 86% (inactive) |
| CCCCN1CCN(c2ccc3nc(-c4ccc5nc(-c6ccc(OCC)c(OCC)c6)[nH]c5c4)[nH]c3c2)CC1 | -28.8% (active) |
| COc1ccc(-c2nnc(SCC(=O)NC3=NN=C(c4ccccc4)CS3)o2)cc1 | 90.8% (inactive) |
| COc1cc2c(cc1OC)-c1ccc3cc4c(cc3c1N(CCCN(C)C)C2)OCO4 | 25.3% (inactive) |
